# From PMC7862700, “An all-to-all approach to the identification of sequence-specific readers for epigenetic DNA modifications on cytosine”
# Columns and labels:
# Test in all cases: DAPPL (digital affinity profiling via proximity ligation, sequencing); 10 mM Tris-HCl pH 7.5, 50 mM NaCl, 1 mM DTT, 4% glycerol, room temperature, 30 min; GST-TFs on glutathione beads, 16-mer random dsDNA library, 0.1% formaldehyde crosslink after washing; high values mean tight binding
# Settings in all cases: protein: recombinant; tags: N-terminal GST; dsDNA, one strand shown
# ERF = biological target: T1, ERF (Homo sapiens, UniProt P50548 1-548)
# T1 sequence: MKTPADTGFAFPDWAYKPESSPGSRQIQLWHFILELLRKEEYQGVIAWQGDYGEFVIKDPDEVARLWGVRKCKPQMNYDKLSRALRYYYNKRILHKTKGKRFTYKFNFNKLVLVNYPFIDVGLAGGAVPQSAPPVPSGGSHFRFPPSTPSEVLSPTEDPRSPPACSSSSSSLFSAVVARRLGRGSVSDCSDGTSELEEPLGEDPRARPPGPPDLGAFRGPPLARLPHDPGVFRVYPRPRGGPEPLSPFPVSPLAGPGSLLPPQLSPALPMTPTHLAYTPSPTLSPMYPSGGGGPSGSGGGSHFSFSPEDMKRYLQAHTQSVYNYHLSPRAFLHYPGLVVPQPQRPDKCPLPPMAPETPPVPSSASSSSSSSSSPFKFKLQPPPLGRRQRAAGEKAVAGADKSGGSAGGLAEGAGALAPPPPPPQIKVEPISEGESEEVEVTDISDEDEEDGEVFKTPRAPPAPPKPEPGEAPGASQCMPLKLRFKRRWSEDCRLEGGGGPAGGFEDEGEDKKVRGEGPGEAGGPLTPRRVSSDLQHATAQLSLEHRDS
# Outline: (§1)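 GST fusions of human transcription factors were expressed in yeast and captured with glutathione beads. Once given DNA barcodes and pooled alongside a tag-only sample, they were incubated for 30 min at room temperature with 200 nmole of a random double-stranded 16-mer DNA library in Tris/NaCl/DTT/glycerol buffer, then washed, crosslinked (0.1% formaldehyde), proximity-ligated, PCR-amplified and sequenced on an Illumina NextSeq500. The binding signal of each hexamer is its read frequency for a factor divided by its frequency for the tag-only sample.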
# ETV3L = biological target: T2, ETV3L (Homo sapiens, UniProt Q6ZN32 1-361)
# T2 sequence: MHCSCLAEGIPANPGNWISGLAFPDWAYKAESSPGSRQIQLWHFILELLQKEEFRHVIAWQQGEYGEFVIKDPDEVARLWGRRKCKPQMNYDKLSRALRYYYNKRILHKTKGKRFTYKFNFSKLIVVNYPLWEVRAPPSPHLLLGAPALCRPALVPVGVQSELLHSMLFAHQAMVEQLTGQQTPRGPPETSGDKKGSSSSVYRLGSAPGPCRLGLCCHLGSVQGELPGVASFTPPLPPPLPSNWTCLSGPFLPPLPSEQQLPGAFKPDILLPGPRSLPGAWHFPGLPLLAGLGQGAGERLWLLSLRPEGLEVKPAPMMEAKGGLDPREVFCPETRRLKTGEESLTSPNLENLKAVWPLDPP
# Outline: as §1
# ETS2 = biological target: T3, ETS2 (Homo sapiens, UniProt P15036 1-469)
# T3 sequence: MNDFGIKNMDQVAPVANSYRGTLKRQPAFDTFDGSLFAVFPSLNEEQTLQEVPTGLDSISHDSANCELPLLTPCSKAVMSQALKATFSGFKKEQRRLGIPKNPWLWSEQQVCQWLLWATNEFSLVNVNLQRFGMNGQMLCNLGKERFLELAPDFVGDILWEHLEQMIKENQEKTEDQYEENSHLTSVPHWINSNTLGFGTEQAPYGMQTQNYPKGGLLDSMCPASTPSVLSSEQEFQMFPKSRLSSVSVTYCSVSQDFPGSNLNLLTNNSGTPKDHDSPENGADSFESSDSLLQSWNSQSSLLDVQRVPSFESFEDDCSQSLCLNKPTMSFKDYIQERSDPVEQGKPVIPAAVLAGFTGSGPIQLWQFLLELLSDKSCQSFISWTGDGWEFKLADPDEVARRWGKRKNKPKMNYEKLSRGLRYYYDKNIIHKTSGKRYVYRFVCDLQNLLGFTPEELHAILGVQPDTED
# Outline: as §1
# SPDEF = biological target: T4, SPDEF (Homo sapiens, UniProt O95238 1-335)
# T4 sequence: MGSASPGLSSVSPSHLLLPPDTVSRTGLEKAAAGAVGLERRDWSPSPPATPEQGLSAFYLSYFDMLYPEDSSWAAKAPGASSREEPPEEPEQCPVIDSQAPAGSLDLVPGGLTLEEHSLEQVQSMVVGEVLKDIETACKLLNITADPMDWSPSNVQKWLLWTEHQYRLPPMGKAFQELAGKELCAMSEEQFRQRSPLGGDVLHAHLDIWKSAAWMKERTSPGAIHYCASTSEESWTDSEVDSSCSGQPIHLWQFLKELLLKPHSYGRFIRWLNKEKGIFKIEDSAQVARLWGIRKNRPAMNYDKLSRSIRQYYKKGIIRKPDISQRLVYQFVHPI
# Outline: as §1
# ETV7 = biological target: T5, ETV7 (Homo sapiens, UniProt Q9Y603 1-341)
# T5 sequence: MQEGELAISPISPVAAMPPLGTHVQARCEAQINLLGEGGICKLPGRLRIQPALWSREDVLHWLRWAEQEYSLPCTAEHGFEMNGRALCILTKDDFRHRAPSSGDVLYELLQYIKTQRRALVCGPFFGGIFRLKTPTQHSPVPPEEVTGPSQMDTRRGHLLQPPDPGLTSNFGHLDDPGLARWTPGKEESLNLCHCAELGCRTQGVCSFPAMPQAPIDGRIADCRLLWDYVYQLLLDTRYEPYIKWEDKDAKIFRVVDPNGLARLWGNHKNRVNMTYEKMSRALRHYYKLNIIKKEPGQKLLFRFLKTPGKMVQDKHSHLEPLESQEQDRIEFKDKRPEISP
# Outline: as §1
# ELF5 = biological target: T6, ELF5 (Homo sapiens, UniProt Q9UKW6-2 1-255)
# T6 sequence: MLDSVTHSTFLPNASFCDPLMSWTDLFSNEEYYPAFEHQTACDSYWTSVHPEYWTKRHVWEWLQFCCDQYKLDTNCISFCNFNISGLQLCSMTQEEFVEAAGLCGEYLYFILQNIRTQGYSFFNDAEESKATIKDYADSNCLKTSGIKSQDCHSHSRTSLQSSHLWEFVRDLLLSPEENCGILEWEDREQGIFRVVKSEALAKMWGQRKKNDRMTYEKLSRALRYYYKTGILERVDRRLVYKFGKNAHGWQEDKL
# Outline: as §1
# ETV3 = biological target: T7, ETV3 (Homo sapiens, UniProt P41162-2 1-143)
# T7 sequence: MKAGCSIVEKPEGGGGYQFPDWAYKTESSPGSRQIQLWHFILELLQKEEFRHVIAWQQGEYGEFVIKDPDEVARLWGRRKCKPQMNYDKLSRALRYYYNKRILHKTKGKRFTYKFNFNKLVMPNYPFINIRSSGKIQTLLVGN
# Outline: as §1
# ETV6 = ETV6 (Homo sapiens, UniProt P41212 1-452)
# Outline: as §1
# Sequence of ETV6 (P41212 whole entry): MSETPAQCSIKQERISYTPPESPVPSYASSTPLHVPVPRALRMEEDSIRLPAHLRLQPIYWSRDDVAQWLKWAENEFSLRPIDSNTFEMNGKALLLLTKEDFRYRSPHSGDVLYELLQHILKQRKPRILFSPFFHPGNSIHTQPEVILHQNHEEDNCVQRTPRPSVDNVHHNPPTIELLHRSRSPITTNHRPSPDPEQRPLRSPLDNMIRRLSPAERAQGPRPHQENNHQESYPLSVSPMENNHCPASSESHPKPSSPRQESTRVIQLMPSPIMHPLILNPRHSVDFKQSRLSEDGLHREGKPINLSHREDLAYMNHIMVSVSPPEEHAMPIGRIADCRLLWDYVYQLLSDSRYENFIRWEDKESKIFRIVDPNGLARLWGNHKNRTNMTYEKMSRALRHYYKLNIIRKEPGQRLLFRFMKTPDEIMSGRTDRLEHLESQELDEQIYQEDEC
Sequence,binding signal (ERF),binding signal (ETV3L),binding signal (ETS2),binding signal (SPDEF),binding signal (ETV7),binding signal (ELF5),binding signal (ETV3),binding signal (ETV6)
TGCGCT,"1.33 fold enrichment (6-mer frequency, TF over GST control)","1.21 fold enrichment (6-mer frequency, TF over GST control)","1.43 fold enrichment (6-mer frequency, TF over GST control)","1.19 fold enrichment (6-mer frequency, TF over GST control)","1.17 fold enrichment (6-mer frequency, TF over GST control)","1.15 fold enrichment (6-mer frequency, TF over GST control)","1.24 fold enrichment (6-mer frequency, TF over GST control)","1.24 fold enrichment (6-mer frequency, TF over GST control)"
TTTGCG,"1.36 fold enrichment (6-mer frequency, TF over GST control)","1.16 fold enrichment (6-mer frequency, TF over GST control)","1.21 fold enrichment (6-mer frequency, TF over GST control)","1.2 fold enrichment (6-mer frequency, TF over GST control)","1.11 fold enrichment (6-mer frequency, TF over GST control)","1.16 fold enrichment (6-mer frequency, TF over GST control)","1.17 fold enrichment (6-mer frequency, TF over GST control)","1.29 fold enrichment (6-mer frequency, TF over GST control)"
TGCGAT,"1.24 fold enrichment (6-mer frequency, TF over GST control)","1.27 fold enrichment (6-mer frequency, TF over GST control)","1.14 fold enrichment (6-mer frequency, TF over GST control)","1.15 fold enrichment (6-mer frequency, TF over GST control)","1.23 fold enrichment (6-mer frequency, TF over GST control)","1.11 fold enrichment (6-mer frequency, TF over GST control)","1.23 fold enrichment (6-mer frequency, TF over GST control)","1.16 fold enrichment (6-mer frequency, TF over GST control)"
AATGTA,"1.14 fold enrichment (6-mer frequency, TF over GST control)","1.1 fold enrichment (6-mer frequency, TF over GST control)","1.25 fold enrichment (6-mer frequency, TF over GST control)","1.2 fold enrichment (6-mer frequency, TF over GST control)","1.15 fold enrichment (6-mer frequency, TF over GST control)","1.21 fold enrichment (6-mer frequency, TF over GST control)","1.17 fold enrichment (6-mer frequency, TF over GST control)","1.15 fold enrichment (6-mer frequency, TF over GST control)"
ACATAA,"1.05 fold enrichment (6-mer frequency, TF over GST control)","1.1 fold enrichment (6-mer frequency, TF over GST control)","1.07 fold enrichment (6-mer frequency, TF over GST control)","1.03 fold enrichment (6-mer frequency, TF over GST control)","1.11 fold enrichment (6-mer frequency, TF over GST control)","1.09 fold enrichment (6-mer frequency, TF over GST control)","1.09 fold enrichment (6-mer frequency, TF over GST control)","1.08 fold enrichment (6-mer frequency, TF over GST control)"
TCCTCG,"1.48 fold enrichment (6-mer frequency, TF over GST control)","1.57 fold enrichment (6-mer frequency, TF over GST control)","1.35 fold enrichment (6-mer frequency, TF over GST control)","1.33 fold enrichment (6-mer frequency, TF over GST control)","1.49 fold enrichment (6-mer frequency, TF over GST control)","1.93 fold enrichment (6-mer frequency, TF over GST control)","1.5 fold enrichment (6-mer frequency, TF over GST control)","1.48 fold enrichment (6-mer frequency, TF over GST control)"
ACCCTA,"1.3 fold enrichment (6-mer frequency, TF over GST control)","1.26 fold enrichment (6-mer frequency, TF over GST control)","1.24 fold enrichment (6-mer frequency, TF over GST control)","1.19 fold enrichment (6-mer frequency, TF over GST control)","1.27 fold enrichment (6-mer frequency, TF over GST control)","1.19 fold enrichment (6-mer frequency, TF over GST control)","1.25 fold enrichment (6-mer frequency, TF over GST control)","1.17 fold enrichment (6-mer frequency, TF over GST control)"
CTCTGC,"1.56 fold enrichment (6-mer frequency, TF over GST control)","1.52 fold enrichment (6-mer frequency, TF over GST control)","1.54 fold enrichment (6-mer frequency, TF over GST control)","1.4 fold enrichment (6-mer frequency, TF over GST control)","1.27 fold enrichment (6-mer frequency, TF over GST control)","1.34 fold enrichment (6-mer frequency, TF over GST control)","1.5 fold enrichment (6-mer frequency, TF over GST control)","1.27 fold enrichment (6-mer frequency, TF over GST control)"
CCGAAT,"1.35 fold enrichment (6-mer frequency, TF over GST control)","1.24 fold enrichment (6-mer frequency, TF over GST control)","1.22 fold enrichment (6-mer frequency, TF over GST control)","1.17 fold enrichment (6-mer frequency, TF over GST control)","1.12 fold enrichment (6-mer frequency, TF over GST control)","1.1 fold enrichment (6-mer frequency, TF over GST control)","1.12 fold enrichment (6-mer frequency, TF over GST control)","1.22 fold enrichment (6-mer frequency, TF over GST control)"
TCCTGT,"1.6 fold enrichment (6-mer frequency, TF over GST control)","1.88 fold enrichment (6-mer frequency, TF over GST control)","1.84 fold enrichment (6-mer frequency, TF over GST control)","2.32 fold enrichment (6-mer frequency, TF over GST control)","1.89 fold enrichment (6-mer frequency, TF over GST control)","2.35 fold enrichment (6-mer frequency, TF over GST control)","1.89 fold enrichment (6-mer frequency, TF over GST control)","1.84 fold enrichment (6-mer frequency, TF over GST control)"
TTACAA,"1.23 fold enrichment (6-mer frequency, TF over GST control)","1.1 fold enrichment (6-mer frequency, TF over GST control)","1.16 fold enrichment (6-mer frequency, TF over GST control)","1.22 fold enrichment (6-mer frequency, TF over GST control)","1.11 fold enrichment (6-mer frequency, TF over GST control)","1.17 fold enrichment (6-mer frequency, TF over GST control)","1.08 fold enrichment (6-mer frequency, TF over GST control)","1.09 fold enrichment (6-mer frequency, TF over GST control)"
CCTCCT,"1.64 fold enrichment (6-mer frequency, TF over GST control)","1.44 fold enrichment (6-mer frequency, TF over GST control)","1.57 fold enrichment (6-mer frequency, TF over GST control)","1.58 fold enrichment (6-mer frequency, TF over GST control)","1.61 fold enrichment (6-mer frequency, TF over GST control)","1.9 fold enrichment (6-mer frequency, TF over GST control)","1.46 fold enrichment (6-mer frequency, TF over GST control)","1.55 fold enrichment (6-mer frequency, TF over GST control)"
AATCAC,"1.05 fold enrichment (6-mer frequency, TF over GST control)","1.12 fold enrichment (6-mer frequency, TF over GST control)","1.06 fold enrichment (6-mer frequency, TF over GST control)","1.05 fold enrichment (6-mer frequency, TF over GST control)","1.02 fold enrichment (6-mer frequency, TF over GST control)","1.09 fold enrichment (6-mer frequency, TF over GST control)","1.07 fold enrichment (6-mer frequency, TF over GST control)","1.09 fold enrichment (6-mer frequency, TF over GST control)"
AATAAT,"1.52 fold enrichment (6-mer frequency, TF over GST control)","1.35 fold enrichment (6-mer frequency, TF over GST control)","1.42 fold enrichment (6-mer frequency, TF over GST control)","1.21 fold enrichment (6-mer frequency, TF over GST control)","1.23 fold enrichment (6-mer frequency, TF over GST control)","1.29 fold enrichment (6-mer frequency, TF over GST control)","1.27 fold enrichment (6-mer frequency, TF over GST control)","1.34 fold enrichment (6-mer frequency, TF over GST control)"
CCCCAA,"1.06 fold enrichment (6-mer frequency, TF over GST control)","1.2 fold enrichment (6-mer frequency, TF over GST control)","1.13 fold enrichment (6-mer frequency, TF over GST control)","1.11 fold enrichment (6-mer frequency, TF over GST control)","1.1 fold enrichment (6-mer frequency, TF over GST control)","1.12 fold enrichment (6-mer frequency, TF over GST control)","1.15 fold enrichment (6-mer frequency, TF over GST control)","1.14 fold enrichment (6-mer frequency, TF over GST control)"
